Compounds without any hit were thinned out: in the full panel of roughly 83,000, 20% have a hit.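 48-hour exposure, single concentration, 96-well plates; percent growth endpoint where 0 means no net growth. Active: below 10.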 Values without a mark were called inactive. Activity calls are given as the source filed them.
Tested on: UACC-62 melanoma
Test: NCI-60 one-dose screen, 48 h (100 = growth as untreated, 0 = no growth, -100 = all killed)
Details: 10 µM unless noted
Description: Growth inhibition of the UACC-62 human tumor cell line is measured as a screen for anti-cancer activity. Cells are grown in 96 well plates and exposed to the test compound for 48 hours. Compounds are tested at a single concentration, which is 10^-5 M for most compounds. The reported endpoint is percent growth (GI% or GIPRCNT), where numbers from 0 - 100% represent growth inhibition, and numbers from -100% - 0 represent cell death. For example, a value of 40 represents 60% growth inhibition. A value of 0 means no net growth occurred over the course of the experiment. A value of -40 indicates 40% of cells at the beginning of the experiment died by the end of the experiment. A value of -100 means all cells are dead at the end of the experiment.
NCI-60 Human Tumor Cell Lines Screen was performed using the standard one-dose NCI protocol, which is described in more detail at https://dtp.cancer.gov/discovery_development/nci-60/default.htm.
Compounds with GIPRCNT values below 10 were considered active. Activity score was based on GIPRCNT using the following formula: […]
Score is 0 for GIPRCNT values of 100 or above, 50 for GIPRCNT values of 0, and 100 for GIPRCNT values of -100.

Compound	growth
O=C(CCCCCCNC(=O)c1csc(Br)n1)NO	14.4%
NS(=O)(=O)c1ccc(Nc2nc(Nc3ccccc3)nc(N3N=C(c4ccc(Cl)cc4)CC3c3ccc(Cl)cc3)n2)cc1 (stereo not given)	97.6%
C#CCn1cc(/C=N/Nc2nc(-c3ccc(Br)cc3)cs2)c2ccccc21	91.5%
CCOC(=O)C1=C(C)NC(C)=C(C(=O)OC(C)C)C1c1cccc(C#N)c1 (stereo not given)	93.3%
COc1ccc(-c2c3c(cn2Cc2cccc(OC)c2)-c2oncc2CCC3)cc1	79.3%
Fc1cc(F)cc(NNC(=S)c2ccccc2)c1	31.8%
NC1=NC2(CCCC2)N(c2ccc(S(=O)(=O)Nc3nccs3)cc2)C(N)=N1	98.9%
Cc1[nH]c(C(=O)Nc2ccccc2OCc2cccc(C(=O)NC3CCCNC3)c2)c(Cl)c1Cl (stereo not given)	-84.4% (active)
Cc1cc(=O)[nH]c(O)c1C#N	91.7%
CC1=C(C)C(=O)C(Nc2ccc3c(c2)OCO3)=C(Br)C1=O	87.4%
O=C1[C@H]2Cc3c([nH]c4ccccc34)[C@H](c3ccc(Cl)cc3)N2C(=O)CN1C1CCN(CC2CCCCC2)CC1	93.4%
CN1CCN(Cc2ccc(NC(=O)c3cncc(C#Cc4cnc5ccc(OCC6COC6)nn45)c3)cc2C(F)(F)F)CC1	-49.8% (active)
CCc1cccc2c3c(sc12)C(c1ccc(F)cc1)C(C#N)=C(/N=C/c1ccc(Cl)cc1)O3 (stereo not given)	23.8%
Cn1cc(-c2nc(N)nnc2-c2c[nH]c3ccc(Br)cc23)c2cc(F)ccc21	91.7%
COc1ccccc1N1CCN(C2=C(Cl)C(=O)c3ncccc3C2=O)CC1	83%
C#Cc1nc(/C=C\CCCCCCC(=O)NO)cs1	31.2%
O=C1C(N2CCN(c3ccccc3)CC2)=C(Cl)C(=O)c2ncccc21	61.8%
C#CCN(C)CCCOc1ccc(NCc2ccc(/C=C/C(=O)NO)cc2)cc1Cl	-53.7% (active)
Cc1ccc(S(=O)(=O)NCCCNc2nccc(-c3[nH]c(-c4ccccc4)nc3-c3ccc(F)c(O)c3)n2)cc1	18.7%
Oc1[nH]c2ccc(Cl)cc2c1N=Nc1nc(N=Nc2c(O)[nH]c3ccc(Cl)cc23)nc(N2CCOCC2)n1	51.6%

Compound	growth
N#CC1=C2NCCCNc3oc(nc3C#N)Cc3ccccc3CC(=N1)O2	87.5%
C#Cc1cc(C(=O)Nc2ccc(CNCCN3CCOCC3)c(C(F)(F)F)c2)ccc1C	93.9%
C=C(C)[C@@H]1CC[C@]2(C(=O)O)CC[C@]3(C)[C@H](CC[C@@H]4[C@@]5(C)C/C(=C/c6ccccn6)C(=O)C(C)(C)[C@@H]5CC[C@]43C)[C@@H]12	40.1%
COC(=O)CCCNCCCn1ccc2cc(NCc3cccc(-c4ccccc4)c3C)ccc21	83.4%
COc1cc2oc(-c3cccc(NC(=O)[C@@H](N)C(C)C)c3)cc(=O)c2c(OC)c1OC	91.3%
COC(=O)c1cccc(NC2=CC(=O)C(C)=C(C)C2=O)c1	96.2%
O=C1[C@@H]2Cc3c([nH]c4ccccc34)[C@H](c3ccc(Cl)cc3)N2C(=O)CN1C1CCN(Cc2ccccc2)CC1	75.4%
CCN(CC)CCOc1ccc(C(=C(C)Cc2ccc(OC)cc2)c2ccc(OCCN(CC)CC)cc2)cc1	-37.6% (active)
CC(Nc1ncnc2ccc(-c3cnc4cnccn34)cc12)c1ccccc1 (stereo not given)	53.9%
COc1ccc(-c2cc(-c3ccc(N4CCOCC4)cc3)n3c(n2)nc2ccccc23)cc1OC	94.3%
Cc1cc2nc3c4cc(C#N)ccc4n(CCN(C)C)c3nc2cc1C	-60.6% (active)
NS(=O)(=O)c1ccc(Nc2nc(N/N=C/c3ccc4c(c3)OCO4)nc(Nc3ccccc3)n2)cc1	78.4%
CN(C)S(=O)(=O)c1ccc(-c2nc(C(Cl)Cl)nc3cc(-c4ccc(F)cc4)nn23)cc1	26%
CN(C)S(=O)(=O)c1ccc(-c2nc(C(Cl)Cl)nc3cc(-c4ccccc4)nn23)cc1	11.7%
C#CCOc1ccccc1/C=N/Nc1nc(-c2ccc(Cl)cc2)cs1	85.7%
CCOc1cccc(/C(N)=N/C(N)=N/c2nc3ccccc3s2)c1	81.4%
Nn1c(=O)n(-c2cccc(C(F)(F)F)c2)c(=O)c2cc(-c3ccc(F)cc3F)ccc21	1.73% (active)
CCN(CC)CCOc1ccc(C(=C(c2ccccc2)C2CCCC2)c2ccc(OCCN(CC)CC)cc2)cc1	-74.7% (active)
O=c1nc(Nc2ccc([N+](=O)[O-])cc2O)sc2ccccc12	15.2%
COc1cc(C(=O)c2cc(C(C)=O)c3cccc(C)n23)cc(OC)c1OC	23.3%
